Assay results reported in PubChem BioAssay (NCI).
Several values for one entry are separate records, joined by “and”; a condition that tells them apart may be missing. Identical values can stand only once. Compounds without any hit were thinned out: in the full panel of roughly 83,000, 20% have a hit.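 How to read the values: 0–100, growth inhibition (40 = 60% inhibited); 0, no net growth; -100 to 0, cell death (-40 = 40% of starting cells died; -100 = all dead).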 Activity calls are given as the source filed them. Rule for the calls: active = growth percent below 10; inactive = the rest.

How the values were obtained:
Experiment in all cases: NCI-60 one-dose screen, 48 h (100 = growth as untreated, 0 = no growth, -100 = all killed)
Settings in all cases: 10 µM unless noted
DU-145 prostate = tested on: DU-145 prostate
K-562 leukemia = tested on: K-562 leukemia
MALME-3M melanoma = tested on: MALME-3M melanoma
MDA-MB-231 breast = tested on: MDA-MB-231 breast
RXF 393 renal = tested on: RXF 393 renal
SF-268 CNS = tested on: SF-268 CNS
SF-295 CNS = tested on: SF-295 CNS
SF-539 CNS = tested on: SF-539 CNS
UACC-257 melanoma = tested on: UACC-257 melanoma
M14 melanoma = tested on: M14 melanoma

| Compound | growth (DU-145 prostate) | growth (K-562 leukemia) | growth (MALME-3M melanoma) | growth (MDA-MB-231 breast) | growth (RXF 393 renal) | growth (SF-268 CNS) | growth (SF-295 CNS) | growth (SF-539 CNS) | growth (UACC-257 melanoma) | growth (M14 melanoma) |
| --- | --- | --- | --- | --- | --- | --- | --- | --- | --- | --- |
| O=[N+]([O-])c1ccc(N/N=C\c2cc(Br)ccc2O)nc1 | 31.8% (inactive) and 24.4% (inactive) | 20.6% (inactive) and -3.71% (active) | 16.6% (inactive) | 11% (inactive) and 24.3% (inactive) | 44.2% (inactive) and 48.2% (inactive) | 22.3% (inactive) and 19.7% (inactive) | 6.95% (active) and 7.63% (active) | 8.15% (active) and 9.56% (active) | 9.18% (active) and -3.76% (active) | 2.25% (active) and 13.7% (inactive) |
| Cc1ccc(S(=O)(=O)Nc2ccc3cc([N+](=O)[O-])ccc3c2[N+](=O)[O-])cc1 | 90.9% (inactive) and 106% (inactive) | 81.8% (inactive) and 29% (inactive) | 62.6% (inactive) and 90.9% (inactive) | 98.8% (inactive) and 95.1% (inactive) | 93.2% (inactive) and 102% (inactive) | 81.8% (inactive) and 94.8% (inactive) | 38.9% (inactive) and 53.1% (inactive) | 89.8% (inactive) and 111% (inactive) | 82.3% (inactive) and 97% (inactive) | 95.5% (inactive) and 95% (inactive) |
| CC(/C=N/N1C(=O)c2ccccc2C1=O)c1ccccc1 (stereo not given) | 115% (inactive) | 106% (inactive) | 101% (inactive) | 108% (inactive) | 101% (inactive) | 117% (inactive) | 90.9% (inactive) | 106% (inactive) | 90.5% (inactive) | 108% (inactive) |
| CNC(=O)c1cc(Oc2ccc(NC(=O)Nc3ccc(Cl)c(C(F)(F)F)c3)cc2)ccn1 | 20.7% (inactive) and 13.7% (inactive) | 1.27% (active) and 29.2% (inactive) | -40.2% (active) and 53% (inactive) | -34% (active) and -34.5% (active) | -35.8% (active) and -56.3% (active) | 25.7% (inactive) and 7.26% (active) | 10.7% (inactive) and 6.13% (active) | -33.4% (active) and 10.8% (inactive) | -26.1% (active) | -4.68% (active) and 5.32% (active) |
| CNC(=O)c1cccc(-c2ccc3c(N4CCOC[C@@H]4C)nc(N4CCOC[C@@H]4C)nc3n2)c1 | 12.2% (inactive) | 25.3% (inactive) and 12.6% (inactive) | -32.1% (active) and -46.6% (active) | 6.14% (active) and 4.21% (active) | -28.8% (active) and -33.9% (active) | 9.04% (active) and 13.7% (inactive) | -37.4% (active) and -36.6% (active) | -26.5% (active) and -40.2% (active) | -21.2% (active) and -25.5% (active) | -3.53% (active) and -5.57% (active) |
| CCOc1ccc2cc(-c3nn(CC4CCNCC4)c4ncnc(N)c34)ccc2c1 | 108% (inactive) and 57.5% (inactive) | 59.3% (inactive) and -8.9% (active) | 73.7% (inactive) and -54.7% (active) | 86.5% (inactive) and 15.6% (inactive) | 55.4% (inactive) and 18% (inactive) | 80.6% (inactive) and 41.1% (inactive) | 108% (inactive) and 74.5% (inactive) | 77.4% (inactive) and 40.2% (inactive) | -52.9% (active) | 91.5% (inactive) and -42.6% (active) |
| NC(=O)C1CC2C=CC1C2 (stereo not given) | 114% (inactive) and 115% (inactive) | 103% (inactive) and 93.9% (inactive) | 69.2% (inactive) and 124% (inactive) | 101% (inactive) and 99.1% (inactive) | 108% (inactive) and 89.7% (inactive) | 118% (inactive) and 108% (inactive) | 113% (inactive) and 95.2% (inactive) | 95.2% (inactive) and 112% (inactive) | -24.1% (active) | 106% (inactive) and 87.4% (inactive) |
| CCN(CC)CCC(CNc1ccnc2cc(Cl)ccc12)c1ccc(OC)cc1 (stereo not given) | 84.7% (inactive) and 96.7% (inactive) | 6.83% (active) and 1.92% (active) | -69.1% (active) and -65.7% (active) | 33.1% (inactive) and 44.1% (inactive) | 33.6% (inactive) and 38.1% (inactive) | 75.9% (inactive) and 76.8% (inactive) | 46.5% (inactive) and 1.95% (active) | -80.6% (active) and -66.8% (active) | -70% (active) and -74.4% (active) | -60.3% (active) and -78.3% (active) |
| Oc1nc(NCCc2ccccc2)sc1/C=C1\C=Nc2ncccc21 | 15.3% (inactive) and 20.7% (inactive) | 28.5% (inactive) and 29.9% (inactive) | 44.8% (inactive) and 30.6% (inactive) | 25.9% (inactive) and 25.5% (inactive) | -30.1% (active) and -20.2% (active) | 8.87% (active) and 10.4% (inactive) | 18.7% (inactive) and 22.6% (inactive) | -37.2% (active) and 0.397% (active) | -1.71% (active) and 14.6% (inactive) | 31.7% (inactive) and 29.9% (inactive) |
| CC(C(=O)O)n1cc(C#N)c(=O)[nH]c1=O (stereo not given) | 124% (inactive) and 107% (inactive) | 104% (inactive) | 102% (inactive) and 116% (inactive) | 109% (inactive) and 103% (inactive) | 110% (inactive) and 115% (inactive) | 96.8% (inactive) and 99.7% (inactive) | 93.3% (inactive) and 102% (inactive) | 95.8% (inactive) and 102% (inactive) | 89% (inactive) and 108% (inactive) | 120% (inactive) and 107% (inactive) |
| CC(=O)c1ccc2c(c1)N(CCCN1CCN(CCO)CC1)c1ccccc1S2 | 104% (inactive) and 53.3% (inactive) | 95.3% (inactive) and -16.7% (active) | 86.5% (inactive) and -80% (active) | 91% (inactive) and -12.3% (active) | 32.6% (inactive) and -8.21% (active) | 98.3% (inactive) and 37.5% (inactive) | 100% (inactive) and -53% (active) | 89% (inactive) and 14.7% (inactive) | 30.4% (inactive) and -66.5% (active) | 94.8% (inactive) and -87.4% (active) |
| O=C(Nc1cccc(Cl)c1)c1cc2ccccc2cc1O | 22.1% (inactive) and 25.1% (inactive) | 25.8% (inactive) and 10.5% (inactive) | 2.77% (active) and -9.95% (active) | 27% (inactive) and -1.46% (active) | 18% (inactive) and 33% (inactive) | 21.2% (inactive) and 24.4% (inactive) | 13.5% (inactive) and 62.2% (inactive) | 28.4% (inactive) and 11.7% (inactive) | 5.37% (active) and -16.3% (active) | 48.4% (inactive) and 18.2% (inactive) |
| N#CC(C#N)=C/C=C/c1cccc([N+](=O)[O-])c1 | -26.8% (active) and -24.1% (active) | 7.22% (active) and 3.61% (active) | 7.87% (active) | 9.84% (active) and 8.38% (active) | -68.9% (active) and -73.5% (active) | 6.01% (active) and -8.99% (active) | 37.1% (inactive) and -41.1% (active) | 8.63% (active) and 4.54% (active) | -32% (active) and -64.4% (active) | -37.1% (active) and -74.9% (active) |
| CC1CCCc2sc3nc(NNC(=O)c4cnccn4)n(-c4ccccc4)c(=O)c3c21 (stereo not given) | 12.2% (inactive) and 12.9% (inactive) | 14.2% (inactive) and 13.4% (inactive) | 15.9% (inactive) and 11.2% (inactive) | 28.9% (inactive) and 25.5% (inactive) | 11.2% (inactive) and -15.9% (active) | 14.5% (inactive) and 5.5% (active) | 22.7% (inactive) and 11.3% (inactive) | 6.89% (active) and 6.17% (active) | -7.57% (active) and -18.3% (active) | 7.99% (active) and -2.42% (active) |
| Nc1nc2ncc(CNc3ccc(C(=O)N[C@@H](CCc4nn[nH]n4)C(=O)O)cc3)nc2c(=O)[nH]1 | 99.4% (inactive) and 110% (inactive) | 90.7% (inactive) | 96.9% (inactive) and 104% (inactive) | 110% (inactive) and 99.7% (inactive) | 104% (inactive) and 96.3% (inactive) | 98% (inactive) and 99.5% (inactive) | 98.6% (inactive) and 100% (inactive) | 91% (inactive) and 110% (inactive) | 106% (inactive) and 91.8% (inactive) | 88% (inactive) and 98.6% (inactive) |
